Source: article PMC5540273 (PLoS ONE, 2017)

Columns and labels:
CDC2L5 = tested on: T1, CDC2L5
T1 construct: gene CDK13

CDC2L1 = tested on: T2, CDC2L1
T2 construct: gene CDK11B
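Also: kd values determined as follow-up on hits from a single-replicate KINOMEscan panel screen.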

## Cn1cncc1-c1ccc2ncnc(Nc3ccc(OCc4ccccc4)cc3)c2c1 [GW320571]
CLK3
  Kd: > 10 µM
CSNK1E
  Kd: > 10 µM

## CCn1c(-c2ccccn2)nc2cnccc21 [SB-736398]
CDC2L5
  Kd: > 10 µM

## Cc1cccc(-c2nc(Nc3ccncc3)c3ccccc3n2)n1 [GW855857]
CIT
  Kd: 0.44 µM

## CN1C(=O)C(Nc2ccc(Cl)c(C(=O)O)c2)=C(c2ccc(Cl)cc2)C1=O [SB-404290]
CAMK1G
  Kd: > 10 µM

## CC(C)(C)c1ccc(C(=O)Nc2cn3cc(-c4cccnc4)ccc3n2)cc1
CLK1
  Kd: 0.28 µM
CSNK1E
  Kd: 0.11 µM

## CCn1c(-c2cccnc2O)nc2cnccc21 [SB-736715]
CSNK1A1L
  Kd: > 10 µM

## Cc1cc(-c2ccc3c(c2)CC[C@@H](N[C@@H](C)c2ccccc2)C3)cnc1N.Cl [GW412617]
CAMK1G
  Kd: > 10 µM
CAMK2D
  Kd: > 10 µM

## CC(=O)Nc1nc2cnc(Nc3cc(NC(=O)c4cccc(CCC#N)c4)ccc3C)nc2s1
CSF1R
  Kd: > 10 µM

## CS(=O)(=O)c1ccc(-c2nc3n(c2-c2ccncc2)CCC3)cc1 [SKF-105942]
CDC2L1
  Kd: > 10 µM
CDK9
  Kd: > 10 µM
CSK
  Kd: > 10 µM

## Cn1ccc2ncnc(Oc3ccc(NC(=O)Nc4ccccc4)cc3)c21
CSF1R
  Kd: 0.082 µM

## O=C(Nc1n[nH]c2nc(-c3nccs3)c(Br)cc12)C1CCCC1 [SB-742609]
CDC2L1
  Kd: > 10 µM
CDK2
  Kd: 0.28 µM
CDK4
  Kd: 4.2 µM
CDK9
  Kd: 2.5 µM
CDKL2
  Kd: 0.5 µM

## O=C(Nc1n[nH]c2cc(-c3cccc(F)c3F)ccc12)C1CC1 [SB-733894]
CAMK1G
  Kd: > 10 µM
CDK8
  Kd: > 10 µM
CDKL2
  Kd: 0.3 µM

## Cc1cccc(-c2nc(C)cc(Nc3ccncc3)n2)n1 [GSK257997]
CAMK1G
  Kd: > 10 µM
CAMK2D
  Kd: > 10 µM
CDC2L1
  Kd: > 10 µM
CDK9
  Kd: > 10 µM

## Cc1c(Cn2ccn3c(=O)cc(N4CCOCC4)nc23)cccc1C(F)(F)F [GSK2289044]
CAMK2A
  Kd: > 10 µM

## COc1cc2nccc(Nc3ccc(NC(=O)c4ccc(C)cc4)c(O)c3)c2cc1OC.Cl [GW440132]
CLK3
  Kd: > 10 µM

## COc1ccc(Nc2nccc(NCCNC(=O)Nc3ccccc3F)n2)cc1 [GSK1379901]
CLK3
  Kd: > 10 µM
CSNK1E
  Kd: > 10 µM

## CSc1nn2c(=O)cc(N3CCOCC3)nc2n1Cc1cccc(C(F)(F)F)c1C [GSK2363608]
CSNK1G1
  Kd: > 10 µM

## CN(C)CCN(C)C(=O)c1cc(-c2ccncc2)c(-c2ccc(Cl)c(O)c2)o1.Cl.Cl [SB-710397]
CSNK1D
  Kd: 0.22 µM
CSNK1E
  Kd: 0.41 µM

## CCCc1ccc(S(=O)(=O)NC2CCN(c3ccnc(Nc4ccc(F)cc4)n3)C2)cc1 (centres unmarked) [GSK1379715]
CDC2L5
  Kd: > 10 µM

## Cc1ccc(NC(=O)Nc2cccc(Cl)c2)cc1-c1ccc(C(=O)Nc2ccncc2)cc1 [GSK1398468]
CIT
  Kd: 0.15 µM

## CC(C)(C)c1ccc(C(=O)Nc2cn3cc(Cl)ccc3n2)cc1
CAMKK1
  Kd: > 10 µM

## O=C(Nc1n[nH]c2nc(-c3nccs3)c(Br)cc12)C1CC1 [SB-742251]
CDK2
  Kd: 0.35 µM
CDKL2
  Kd: 0.48 µM

## O=C(Nc1ccccc1)Nc1cccc(Oc2ccc3nccn3n2)c1
CIT
  Kd: 0.0011 µM
CSF1R
  Kd: 0.027 µM
